In PubChem BioAssay AID2016 (NMMLSC, 2009):
In all, about 330,000 compounds went through this assay and about 1,700 (0.52%) were called active.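 How the source made its calls: active means GFP response versus DMSO above a set limit, roughly screen mean plus 3 SD (cut at about 180% in these data); inconclusive means fewer than 70 cells counted for a yeast strain; inactive means the rest.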 Shown is part of a subset that was picked to be rich in actives.

Assay: modulators of MEP2-GFP levels in yeast, primary screen, S. cerevisiae, multiplex flow cytometry, MLPCN library (AID 2016);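 further: median GFP fluorescence of the barcode-gated MEP2-GFP cells per well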
Settings: S. cerevisiae MEP2-GFP strain, 3 h, at 10 µM, hits give high values, 100% = DMSO control level

SMILES	GFP response vs DMSO
Cc1cccc(NC(=O)c2cccc(C(=O)Nc3cccc(C)c3C)n2)c1C	181% [may fluoresce violet] (active)
COc1ccc(C(=O)NC2CC2)cc1OC1CCN(Cc2ccc(SC)cc2)CC1	112% (inactive)
CC12c3ccccc3C(c3ccccc31)C1C(=O)N(Cc3cccnc3)C(=O)C12 (centres undefined)	107% (inactive)
O=C(Nc1ccc(S(=O)(=O)NCC2CCCO2)cc1)c1ccc(F)cc1 (centres undefined)	101% (inactive)
COc1ccc(-n2nnnc2SCc2nc(N)nc(N3CCOCC3)n2)cc1	283% [may fluoresce violet] (active)
CCOC(=O)N1CCN(C(=O)CNC(=O)Cc2ccc(Cl)cc2)CC1	106% (inactive)
Cc1ccc2cc3cc(C(=O)N4CCCCCC4)oc3nc2c1	97.2% (inactive)
O=c1c(-c2cccc(Cl)c2)c[nH]n1-c1ccccc1	193% [may fluoresce violet] (active)
CCOc1ccc(CCNC(=O)C(CC)n2nc(C)n3c(cc4sccc43)c2=O)cc1OCC (centres undefined)	105% (inactive)
CCOC(=O)c1[nH]c(C)c(C(=O)OCC(=O)N2c3ccccc3CC2C)c1C (centres undefined)	105% (inactive)
COc1ccc(S(=O)(=O)NCC(c2ccco2)N2CCOCC2)cc1 (centres undefined)	97.3% (inactive)
O=C(CN1CCCCCC1)Nc1c(Cl)cc(Cl)cc1Cl	98.7% (inactive)
O=C(CC1SC(=Nc2ccccc2F)N(CCN2CCOCC2)C1=O)Nc1ccc(F)cc1F (centres undefined)	177% (active)
CC1CCN(S(=O)(=O)c2nnc(NC(=O)COc3ccccc3F)s2)CC1	98.5% (inactive)
COc1ccc(CNC(=O)CCN2C(=O)c3ccccc3C2=O)cc1	96.1% (inactive)
CCOC(=O)c1cnc(SCC(=O)Nc2ccccc2C(=O)OC)nc1N	98.3% (inactive)
CCOC(=O)C1CCN(c2c(Nc3cc(C)cc(C)c3)c(=O)c2=O)CC1	115% (inactive)
COc1ccc(C(=O)NCCSc2ccccc2C)cc1	99.7% (inactive)
COc1c(O)ccc2c1CN1CCc3cc4c(cc3C1C2)OCO4 (centres undefined)	205% (active)
O=C(CN1CCCC1)N1CCN(c2ccccc2)CC1	91.7% (inactive)
Oc1ccccc1C1=NN(c2ccccc2)C(c2ccccc2)C1 (centres undefined)	107% (inactive)
O=C(COc1ccc(-n2cnnn2)cc1)Nc1ccccc1Cl	240% [may fluoresce violet] (active)
CC(=O)Nc1ccc(NC(=O)CS(=O)(=O)c2cn(CC(=O)N3CCCCC3)c3ccccc23)cc1	95.1% (inactive)
Cc1cc(C=O)c(C)n1-c1ccc(NC2CCCCC2)c([N+](=O)[O-])c1	101% (inactive)
CCCCn1c(N)c(N(CC)C(=O)c2ccc(N(C)S(=O)(=O)c3ccc(C)cc3)cc2)c(=O)[nH]c1=O	98% (inactive)

SMILES	GFP response vs DMSO
CCC(C)(C)c1ccc(OCC(=O)N(C)C)c(C(C)(C)CC)c1	108% (inactive)
COCCn1c(C)cc(C(=O)CSc2nnc(C3CC3)n2C2CC2)c1C	101% (inactive)
O=C(Nc1ccc(N2CCOCC2)c(Cl)c1)c1ccc(S(=O)(=O)N2CCOCC2)cc1	95.7% (inactive)
Cc1cccc(-c2nc(CS(=O)CC(=O)NC(C)CCc3ccccc3)c(C)o2)c1 (centres undefined)	98.7% (inactive)
Cc1ccccc1S(=O)(=O)Cc1ccc(C(=O)NCCN2CCCCC2C)o1 (centres undefined)	460% [may fluoresce violet] (active)
Nc1c(-c2ccccc2)nnn1Cc1ccccc1	96.3% (inactive)
O=c1c2c(nc3cc(-c4cccc(Cl)c4)[nH]n13)CCCC2	98.5% (inactive)
Cc1ccc(Nc2nc(C)cc(C)c2C(N)=O)cc1	209% [may fluoresce violet] (active)
O=C(O)c1ccc(S(=O)(=O)N2CCOCC2)o1	264% [may fluoresce violet] (active)
COc1ccc(CCNc2cc(N3CCN(C(=O)c4ccccc4OC)CC3)ccc2[N+](=O)[O-])cc1OC	180% [may fluoresce violet] (active)
O=C(Nc1ccc(Br)c2cccnc12)c1ccc(Cn2cc([N+](=O)[O-])cn2)o1	97.1% (inactive)
Cc1cccn2c(=O)c3cc(C(=O)NCC4CCCO4)c(=N)n(Cc4ccc(F)cc4)c3nc12 (centres undefined)	92.2% (inactive)
O=S(=O)(Nc1ccccc1)c1ccc(NS(=O)(=O)c2cccs2)cc1	94.2% (inactive)
C=CCC[C@@H](Cc1ccc(F)cc1)C(=O)O[C@H](CNC(=O)[C@H](CC=C)CC(=O)N(CCO)Cc1ccccc1)c1ccccc1	104% (inactive)
COCC1CCN(C(=O)c2ccc3oc(Cc4ccccc4)nc3c2)C1 (centres undefined)	101% (inactive)
CCCCCCNCCn1cnc2c(N)ncnc21	97.1% (inactive)
O=C(c1ccncc1)c1ccc([N+](=O)[O-])cc1	90.2% (inactive)
COc1ccc(-c2nc(N)sc2C2(O)C(=O)Nc3c(Br)cc(F)cc32)cc1OC (centres undefined)	103% (inactive)
CC1CC(C)CN(CCCNC(=O)c2csc3c2CCCCC3)C1 (centres undefined)	103% (inactive)
CCOC(=O)C1CCN(C(=O)Cc2c(C(=O)O)[nH]c3ccccc23)CC1	105% (inactive)
O=C(CSc1ncnc2sccc12)N1CCN(C(=O)c2cccs2)CC1	105% (inactive)
Cc1ccc2nnn(Cc3cccc(C(C)(C)C)c3O)c2c1	92.5% (inactive)
COc1ccccc1Nc1nnc(SC(C)C(=O)NC2CC2)s1 (centres undefined)	100% (inactive)
CCc1nc2ccccc2n(CCOCCOCCn2c(=O)c(CC)nc3ccccc32)c1=O	105% (inactive)
